The text below walks through data of PubChem BioAssay AID463173 (ICCB-Longwood Screening Facility, Harvard Medical School, 2010).

The structures appear in SMILES notation. In all, about 52,000 compounds went through this assay and about 4,300 (8.3%) were called active. The sample as a whole holds a higher share of actives than the screen did. Unmarked numbers belong to inactive results. Rule as the data show it: active = survival mostly below about 52% (no sharp cut-off); inactive = mostly above about 56%.

The experiment concerns DeltatarO mutant. Description: S. aureus survival, RN4220 and DeltatarO strains – OD600, teichoic acid synthesis inhibitors, primary screen (AID 463173). Conditions: S. aureus RN4220 wild type/DeltatarO growth, OD600, 18 h, stronger effect = lower value, screened at 18.75 µg/mL (by protocol).
As for `Cc1ccc(Nc2nc3ccccc3nc2-n2nc(C)cc2C)c(Cl)c1`, the survival was 70%. Next, `COc1ccc(CCNC(=O)Cn2nc(-c3ccc(Cl)cc3)ccc2=O)cc1OC`: 75%. Consider `CCN(C(=O)c1ccco1)c1nnc(Cn2nnc3ccccc32)s1`, for which the survival is 91%. Regarding `CCOC(=O)N1CCC(NC(=O)c2cnn(-c3ccccc3)c2C2CCN(C(=O)OC(C)(C)C)CC2)CC1`, the survival is 117%. As to `COc1ccccc1CC(=O)Nc1cccc(C)n1`, the survival was 97%. On to `O=C(COc1ccc([N+](=O)[O-])cc1)N1CCC(c2nc3ccccc3s2)CC1`, for which the survival is 82%. As for `Cc1cc(C(=O)Nc2cccc(C(F)(F)F)c2)c2c(C)nn(-c3cccc(F)c3)c2n1`, the survival was 17% (active).

Turning to `CN1CCN(C(=O)c2ccccc2C(=O)O)CC1`, the survival was 96%. Turning to `COc1ccc(CCNc2nc3c(-c4cccc(C(F)(F)F)c4)nnn3c3ccccc23)cc1OC`, the survival is 85%.

In the case of `COCCn1c(=O)[nH]c2cc(C(=O)N3CCN(c4ccc(F)cc4)CC3)ccc2c1=O`, the survival was 70%. Regarding `Cc1ccc(N2C(=O)c3n[nH]c(C)c3C2c2ccccc2Cl)cc1` (centres undefined), the survival was 120%. For the molecule `CCSc1ncc(Cl)c(C(=O)Nc2sc3c(c2C(=O)NC)CCCC3)n1`, the survival is 82%. Next, `CCOC(=O)c1c(-c2ccccc2)csc1NC(=O)c1nc(SCC)ncc1Cl`: 87%. As for `COc1ccc(CCNc2nc(-c3ccccc3OC)cc(C(F)(F)F)n2)cc1OC`, the survival is -8% (active). As for `COc1cc(OC)c(NC(=O)CCn2cccn2)cc1Cl`, the survival was 79%. Regarding `Cc1cccc(-n2cnc3cc(C(=O)NC4CCCCCC4)ccc32)c1`, the survival is 106%. As for `CCN(CC)c1nn2c(=O)c(C(=O)NCCc3cccc(C)c3)cnc2s1`, the survival is 73%.

On to `O=C(/C=N/O)NCCN1CCCCC1`, for which the survival is 98%. Take `Cc1ccc(S(N)(=O)=O)cc1NC(=O)c1c(-c2c(Cl)cccc2Cl)noc1C`: the survival was 55% (active). Consider `Cc1cccc(N2C(=O)C(CC(=O)Nc3ccc(F)cc3)N(C3CCCC3)C2=O)c1` (centres undefined), for which the survival is 130%. For the molecule `CCOc1ccccc1CNS(=O)(=O)c1ccc(-c2coc(C)n2)cc1`, the survival is 94%. With `CCCNC(=O)c1c(NC(=O)c2ccc(C)cc2)sc2c1CCCCC2`, the survival was 65%. In the case of `Oc1cccc(-c2nc(-c3cccs3)c(-c3cccs3)[nH]2)c1` it was 4% (active); in that of `Cc1ccc(C)c(Cn2nc(-c3cc(C)ccc3C)ccc2=O)c1`, 44%.

Consider `Cc1ccc(-c2nnn3c2nc(NCCc2ccccc2)c2ccccc23)cc1`, for which the survival was 112%.

In the case of `CCC(=O)C1=C(c2ccc(F)cc2)N(C(=O)CC)n2cnnc2S1`, the survival was 128%. `Cn1c(CNC(=O)CSc2n[nH]c(-c3ccccc3Cl)n2)nc2ccccc21`: the survival is 75%. Consider `CC(=O)Nc1nc2n(n1)C(c1ccc(F)cc1)C=C(c1ccc(Cl)cc1)N2` (centres undefined), for which the survival was 59%. With `Cc1c(C(=O)N2CCOCC2)oc2c1-c1nn(CC(=O)NCc3ccccc3)cc1CC2`, the survival is 79%. For the molecule `O=C(CSc1cn(CC(=O)N2CCCCC2)c2ccccc12)Nc1ccccc1F`, the survival was 70% (active).

For the molecule `COc1ccc(-c2cc(C(F)(F)F)n3nc(C(=O)Nc4cc(C(F)(F)F)ccc4Cl)cc3n2)cc1OC`, the survival was 152%.

Regarding `Cc1ccc2oc(=O)n(CCNC(=O)Nc3ccc(C)c(F)c3)c2c1`, the survival was 108%. For `COc1ccc(N2CCN(C(=O)Nc3ccc(Cl)cc3)CC2)cc1`, the survival was 168%. For the molecule `Cc1cc(C)cc(C(=O)N(Cc2nc(-c3ccc(Cl)cc3)no2)C(C)C)c1`, the survival is 14% (active). Take `Cc1ccc(C2CCN(C(=O)c3cnn(-c4ccc(C)c(C)c4)c3C3CCN(C(=O)OC(C)(C)C)CC3)C2)cc1` (centres undefined): the survival was 90%. As to `CC1=C(c2ccc(C(C)C)cc2)S(=O)(=O)NC1=NCc1ccccc1C`, the survival was 77%. Consider `CCC(=O)C1=C(c2ccc(OC)c(OC)c2)N(C(=O)CC)n2c(nnc2-c2ccc(C)cc2)S1`, for which the survival is 68%.

On to `Cc1cccc(NC(=O)C2CCN(S(=O)(=O)c3cccc4nsnc34)CC2)c1C`, for which the survival is 88%. Next, `COc1ccc(-c2noc(N3CCC(C(=O)N4CCN(c5ccccc5OC)CC4)CC3)n2)cc1`: 61%; `Cc1cc(Br)ccc1NC(=O)C1CCN(S(=O)(=O)c2cccc3nsnc23)CC1`: 115%.

With `Cc1cc(-c2nc3ncccc3o2)ccc1NC(=O)c1ccc(Cl)cc1`, the survival is 76%. Regarding `COc1ccc(NC(=O)c2ccc3c(c2)nnn3C2CCCC2)cc1Cl`, the survival was 88%.

Take `CCCNC(=O)CSc1nc(-c2ccccc2)cc(C(F)(F)F)n1`: the survival was 77%. Consider `Cc1cc(C)c2oc(-c3ccc(Cl)c(NC(=O)c4cccs4)c3)nc2c1`, for which the survival was 55% (active). Turning to `CCOc1ccccc1CNC(=O)c1cccn1-c1nnc(N2CCCC2)s1`, the survival is 102%. Next, `CCc1nn(CCCC(=O)NCc2cc(Br)ccc2OC)c(=O)c2cc3occc3n12`: 46% (active); `COc1ccccc1C(=O)Nc1ccc(C(=O)OCc2cc(=O)n3ccsc3n2)cc1`: 96%. For the molecule `Cc1ccc(C2=NNC(c3cccnc3)=Nc3ccc(F)cc32)o1`, the survival is 96%.

Turning to `CCc1ccc(C2c3c(-c4cc(C)ccc4O)n[nH]c3C(=O)N2CCO)cc1` (centres undefined), the survival was 61%. Take `Cc1ccc(-n2nc3c(=O)n(C(C)C(=O)O)nc(C)c3c2C)cc1` (centres undefined): the survival is 101%. On to `COc1ccc(Cl)cc1NCc1nnc2n1CCCCC2`, for which the survival is 8% (active). Take `CCn1c(NCc2cccc(Cl)c2)nc2ccccc21`: the survival was 102%. Consider `COc1cccc(C(=O)N2CCC(c3nc4ccccc4s3)CC2)c1`, for which the survival is 70%. `COc1cccc(C(=O)NCCSc2c(-c3ccc(F)cc3)[nH]c3ccccc23)c1OC`: the survival is 52%. Turning to `Cc1ccc(NC(=O)C2CC=CCC2C(=O)N2CCCCC2)cc1` (centres undefined), the survival is 69%.

In the case of `Cc1oc2ncn(C)c(=O)c2c1C(=O)Nc1ccccn1`, the survival is 102%. Turning to `CC(C)CCOc1ccc(C(=O)NCC2OCCc3ccccc32)cc1` (centres undefined), the survival is 39% (active). For the molecule `CCOc1ccc(CN2C(=O)C(=O)c3cccc(C)c32)cc1OC`, the survival is 118%. Regarding `CCCOc1ccc(NC(=O)CC2C(=O)N(c3ccc(F)cc3)C(=O)N2CC(C)C)cc1` (centres undefined), the survival was 64%. Consider `N=c1n(CC(N)=O)c2ccccc2n1Cc1ccccc1Cl`, for which the survival was 99%. As for `COc1ccc(NC(=O)Cc2csc(C)n2)cc1`, the survival is 47%. For the molecule `CC(NC(=O)Cn1c(=O)oc2cc(S(=O)(=O)N3CCCCCC3)ccc21)c1ccccc1` (centres undefined), the survival is 82%. In the case of `Cc1ccc(/C=C/c2onc(C)c2S(=O)(=O)N2CCC(C(=O)Nc3cc(C)ccc3C)CC2)cc1`, the survival was 78%. Consider `CN(C)c1ccc(C(CNC(=O)c2ccccc2F)N2CCc3ccccc32)cc1` (centres undefined), for which the survival is 105%.
